We go through seven compounds from PubChem BioAssay.

Test [1] is described as follows: polyglutamine-triggered caspase-3 activation inhibitors, cell-based (AID 1583). The conditions noted are these: polyglutamine-induced caspase-3 activation, cell assay; stronger effect = higher value;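 tested at 10 µM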.
The nature of test [2]: suppressors of polyQ aggregation in yeast, 75Q-TubU reporter (AID 1593). The conditions noted are these: Yeast 75Q polyglutamine aggregation reporter.
Test [3] in a line: inhibitors of mitochondrial cytochrome c release, biochemical, purified mitochondria (AID 1603).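 Further: mouse liver mitochondria challenged with calcium chloride; signal normalized to the plate average as 100%.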 The conditions noted are these: stronger effect = lower value.
Test [4] can be described thus: inhibitors of polyQ protein aggregation (AID 1604). The conditions noted are these: polyglutamine-induced protein aggregation inhibition assay; stronger effect = higher value; tested at 2.5 µM.
Test [5] in a line: enhancers of glutamate uptake in motor neurons, MN-1 cell line (AID 1612).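 Further: tested at 1 µM final; 0% = mean of DMSO vehicle wells on each plate; positive means more glutamate uptake than control and negative means less.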 The settings on record: MN-1 motor neuron cells, stronger effect = higher value.
Test [6] can be described thus: viability rescue of complex I mutant cybrids, primary screen, cell-based, galactose medium, ATP luminescence (AID 1645843;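 active means z-score of at least 1.8 in each of two replicates, scored against plate mean and spread of sample wells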;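 further: positive z means more ATP and so rescue of galactose-driven cybrid death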). The settings on record: complex I mutant cybrid cells, 72 h, stronger effect = higher value.
Test [7] in a line: Cy5 fluorescence interference with SSB-bound oligo, artefact control for HCV NS3 helicase inhibitor project, biochemical, NIH Clinical Collection, E. coli SSB (AID 743268; call rule not given here).
Test [8] concerns Hepatitis C virus NS3 helicase. As to the kind of experiment: HCV NS3 helicase inhibitors, primary screen, biochemical, fluorescence polarization, NIH Clinical Collection (AID 743270; call rule not given here). The settings on record: NS3 helicase binding to Cy5-dT15 DNA, stronger effect = higher value, concentration not given here.
Test [9] addresses Single-stranded DNA-binding protein (Escherichia coli (strain K12)) (UniProt P0AGE0). As to the kind of experiment: E. coli SSB displacement from DNA, counter-screen for HCV NS3 helicase inhibitor project, biochemical, fluorescence polarization, NIH Clinical Collection (AID 743271; in the data active means inhibition above about 28%). The settings on record: stronger effect = higher value, concentration not given here.
Test [10] in a line: fluorescence interference in NS3h assay format, artefact control for HCV NS3 helicase inhibitor project, biochemical, NIH Clinical Collection (AID 743272; call rule not given here;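 further: HCV NS3 helicase with a Cy5 labelled single stranded DNA probe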). The settings on record: fluorescence interference counterscreen, stronger effect = lower value.
The next test concerns F380Y/beta4. As to the kind of experiment: modulators of BK channel variants, profiling panel, selectivity assay, cell-based, U2OS BacMam, thallium flux, beta subunits (AID 1259406).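 Further: initial slope of Thallos dye fluorescence rise after thallium is added; log ratio against the mean of 0.3% DMSO vehicle wells on the same plate.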 The settings on record: at 30 µM.
Test [11] has as its target Calcium-activated potassium channel subunit alpha-1 (Homo sapiens) + Leucine-rich repeat-containing protein 26 (Homo sapiens) (UniProt Q12791+Q2I0M4). Described as above. The settings on record: F380Y/Slo1WT/gamma1, at 30 µM.
In a further test the test system is R275C. The description is as above. The settings on record: at 30 µM.
The next test concerns R275C/beta1. Described as above. The settings on record: at 30 µM.
The next test relates to R275C/beta2Delta. The description is as above. The settings on record: at 30 µM.
Another test concerns R275C/beta4. Described as above. The settings on record: at 30 µM.
In a further test the test system is R275C/Slo1WT/beta2. Described as above. The settings on record: at 30 µM.

Activity calls are given as the source filed them.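 How the source made its calls, unless noted: active means thallium flux through the channel raised or lowered by more than 3 SD from vehicle-only wells, actives on both sides; inactive means the rest.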

Sequence of Calcium-activated potassium channel subunit alpha-1 (Homo sapiens) + Leucine-rich repeat-containing protein 26 (Homo sapiens) (Q2I0M4 whole entry, looked up, one chain of several): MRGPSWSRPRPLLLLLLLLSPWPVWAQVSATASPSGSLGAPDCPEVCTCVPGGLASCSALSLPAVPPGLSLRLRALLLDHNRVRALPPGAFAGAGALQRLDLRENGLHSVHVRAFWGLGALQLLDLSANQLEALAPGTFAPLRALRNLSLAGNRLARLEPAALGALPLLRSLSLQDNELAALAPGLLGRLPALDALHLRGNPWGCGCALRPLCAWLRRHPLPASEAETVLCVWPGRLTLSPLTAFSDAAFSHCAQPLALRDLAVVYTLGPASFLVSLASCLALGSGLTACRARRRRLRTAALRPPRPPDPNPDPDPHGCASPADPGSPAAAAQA

As for `N=C(N)c1ccc(OCCCCCOc2ccc(C(=N)N)cc2)cc1`, in [1], the inhibition was -13.3%. Also, the score in test [2] came to 0.69. Also, the cytochrome c release ratio in test [3] worked out at 2.1. Further, the inhibition of aggregation in [4] is 62.8%. Also, the glutamate uptake change in [5] stood at 6.93%. For the same compound, in test [6], the z-score is -0.685 (inactive).

Turning to `c1ccc(CC2=NCCN2)cc1`, the inhibition is 7.62% in test [1], -2.27% (inactive) in test [8] and -0.48% (inactive) in test [9]. In [2], the score was 1.26. For the same compound, the cytochrome c release ratio in test [3] was 1.14. In test [4], the inhibition of aggregation was found to be 87%. In addition, in test [5], the glutamate uptake change came to 1.58%. In addition, the results for the fluorescence ratio in [7] and in test [10] were 1.05 (inactive) and 1.01 (inactive), respectively. Further, the z-score in [6] was 0.495 (inactive). Further, the log fold change Tl+ flux in the test on F380Y/beta4 is -0.03 (inactive); in [11], -0.0313 (inactive); in the test on R275C, -0.0482 (inactive); with R275C/beta1, 0.0322 (inactive); in the test on R275C/beta2Delta, -0.00877 (inactive); in the test on R275C/beta4, 0.0215 (inactive). In the test with R275C/Slo1WT/beta2, the log fold change Tl+ flux was 0.0521 (inactive).

With `CCN(CCO)CCCC(C)Nc1ccnc2cc(Cl)ccc12` (configuration not stated), the inhibition in test [1] is -6.7%. The same compound came in with a score in test [2] of 1.54. In [3], the cytochrome c release ratio was determined as 0.8. Moreover, the inhibition of aggregation in test [4] stood at 27.4%. Moreover, the glutamate uptake change in test [5] is 0%.

For `CCCCCN=C(N)N/N=C/c1c[nH]c2ccc(OC)cc12`, the figures for the fluorescence ratio in test [7] and in test [10] were 0.7 (active) and 0.88 (inactive), respectively. For the same compound, the inhibition in [8] was 8.32% (inactive); in [9], 7.6% (inactive).

As to `CN1C(C(=O)Nc2ccccn2)=C(O)c2ccccc2S1(=O)=O`, the inhibition in test [1] was -2.37%; in [8] it was 1.98% (inactive); in test [9], 1.44% (inactive). In test [2], this compound registered a score of 0.27. For the same compound, the cytochrome c release ratio in test [3] came to 1.16. In test [4], this compound had an inhibition of aggregation of 83.1%. Also, in test [5], the glutamate uptake change was -13.7%. Further, the fluorescence ratio is 1.01 (inactive) in test [7] and 0.98 (inactive) in [10]. Besides, the log fold change Tl+ flux in the test with F380Y/beta4 is -0.0159 (inactive); in test [11], 0.00877 (inactive); with R275C, 0.0414 (inactive); in the test with R275C/beta1 it was 0.0251 (inactive); in the test with R275C/beta2Delta, -0.00889 (inactive); with R275C/beta4, 0.00622 (inactive). Also, the log fold change Tl+ flux with R275C/Slo1WT/beta2 was -0.000416 (inactive).

Regarding `NS(=O)(=O)c1cc(C2(O)NC(=O)c3ccccc32)ccc1Cl` (configuration not stated), the figures for the inhibition in [1], in test [8] and in test [9] were 2.88%, -2.27% (inactive) and 1.05% (inactive), respectively. The score in test [2] amounted to 1.55. In addition, the cytochrome c release ratio in test [3] came out at 0.9. The inhibition of aggregation in test [4] came to 77%. The glutamate uptake change in test [5] was -2.06%. In addition, the fluorescence ratio in test [7] is 0.81 (inactive); in [10], 1 (inactive). Besides, the z-score in test [6] is 0.15 (inactive). Besides, the log fold change Tl+ flux in the test on F380Y/beta4 was -0.0276 (inactive); in test [11], -0.00177 (inactive); in the test with R275C, -0.0359 (inactive); in the test with R275C/beta1, -0.0254 (inactive); with R275C/beta2Delta, -0.0423 (inactive); in the test on R275C/beta4, -0.0855 (inactive). Moreover, the log fold change Tl+ flux in the test on R275C/Slo1WT/beta2 is 0.0191 (inactive).

Take `COC1=CC(=O)C[C@@H](C)[C@]12Oc1c(Cl)c(OC)cc(OC)c1C2=O`: the values for the inhibition in test [1], in [8] and in test [9] were 4.47%, -4.09% (inactive) and -3.53% (inactive), respectively. The compound further registered a score in [2] of 1. Moreover, the cytochrome c release ratio in test [3] is 1.14. In test [4], this compound returned an inhibition of aggregation of 56.8%. For the same compound, the glutamate uptake change in test [5] was -9%. In addition, the fluorescence ratio in [7] and in test [10] was 1 (inactive) in each case. In test [6], the z-score is 1.05 (inactive). Also, the log fold change Tl+ flux in the test with F380Y/beta4 is -0.0398 (inactive); in [11] it was -0.0624 (inactive); with R275C, -0.0442 (inactive); in the test with R275C/beta1, 0.0145 (inactive); in the test on R275C/beta2Delta, -0.00445 (inactive); with R275C/beta4, -0.0288 (inactive). Moreover, the log fold change Tl+ flux in the test on R275C/Slo1WT/beta2 was 0.00636 (inactive).
